# Compounds with a hit are over-represented: about 18% of the library has one in this group of screens.
# Six1-Eya2 blk – blocks human Six1 binding to Eya2; AlphaScreen GST-Six1/His-Eya2 binding, biochemical; active compounds read low; activity change, % (concentration not given with the values); Q15475+O00167; 360,000 tested, 0.56% active; in the data active = activity change below about -65%; inconclusive = mostly about -30% to -63%
#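 AlphaScreen with GST-Six1 and His-Eya2 (5X mix: 250 nM and 500 nM), glutathione donor and nickel acceptor beads; buffer 50 mM Tris pH 8.0, 300 mM NaCl, 1 mM TCEP; 1 h at 37 C in the dark.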
# DT40 TDP1 CPT – DT40-hTDP1 cell growth loss with CPT; Potency, µM (highest dose often 46.2 µM), inactives show top-dose activity change, negative = growth inhibition, usual class: inhibitors; AID 686979; 420,000 tested, 12% active; chicken DT40 Tdp1-/-;hTDP1 cells + 20 nM CPT, ATP luminescence, 48 h; note: potency is the fitted concentration of half-maximal effect; nearly all actives have a fitted effect of over 55% in size
#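 Chicken DT40 Tdp1-/- cells stably complemented with human TDP1 were seeded at 400 cells/well in medium containing 20 nM camptothecin, exposed to pin-transferred compounds, and grown at 37 °C for at least 48 hr. Viability was read as ATP luminescence.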
# IL-1B inflam inh – inflammasome signaling inhibition, IL-1 beta readout | THP-1 LPS/ATP IL-1B secretion, AlphaLISA, 16 h; active compounds read low | activity change, % at 57.5 µM | 360,000 tested, 4.7% active | AID 743279; in the data active = activity change below about -50%; inconclusive = mostly about -30% to -49%
#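 THP-1 cells pretreated 1 hr with compounds (up to 57.5 uM final), then stimulated with LPS (250 ng/mL final) plus ATP (1.25 mM final); secreted IL-1B measured by AlphaLISA after 16 hr, decreased signal indicating inhibition.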
# TDP1 inh – TDP1 (human) enzyme inhibition; Potency, µM (highest dose often 130 µM), inactives show at the highest dose activity change, negative = inhibition, usual class: inhibitors; Q9NUW8; recombinant TDP1, AlphaScreen DNA substrate cleavage; 350,000 tested, 0.28% active; note: potency is the fitted concentration of half-maximal effect; nearly all actives have a fitted effect of over 40% in size
# Target sequence (Q9NUW8 whole entry, looked up): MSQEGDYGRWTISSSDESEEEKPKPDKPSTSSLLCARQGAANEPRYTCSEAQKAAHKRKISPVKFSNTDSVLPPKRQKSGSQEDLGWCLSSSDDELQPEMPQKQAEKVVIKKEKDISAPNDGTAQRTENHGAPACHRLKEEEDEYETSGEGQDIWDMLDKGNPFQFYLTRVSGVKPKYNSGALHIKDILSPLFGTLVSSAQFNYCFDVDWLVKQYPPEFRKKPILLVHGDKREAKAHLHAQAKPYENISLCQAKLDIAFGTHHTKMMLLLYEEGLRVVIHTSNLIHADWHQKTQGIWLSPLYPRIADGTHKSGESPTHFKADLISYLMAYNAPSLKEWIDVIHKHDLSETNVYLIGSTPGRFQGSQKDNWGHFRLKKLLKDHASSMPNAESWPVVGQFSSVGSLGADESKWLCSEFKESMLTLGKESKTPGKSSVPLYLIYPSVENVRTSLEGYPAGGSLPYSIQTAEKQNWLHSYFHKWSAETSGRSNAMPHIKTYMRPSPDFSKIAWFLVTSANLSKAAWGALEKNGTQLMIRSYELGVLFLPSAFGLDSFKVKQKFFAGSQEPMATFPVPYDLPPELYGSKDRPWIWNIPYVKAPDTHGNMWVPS
#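 Signal: AlphaScreen proximity between streptavidin donor and anti-FITC acceptor beads on intact substrate. Reaction: Tdp1 1 nM, substrate 15 nM final, 5 min RT after 15 min compound preincubation.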
# TDP1 cell noCPT – qHTS for Inhibitors of human tyrosyl-DNA phosphodiesterase 1 (TDP1): qHTS in cells in absence of CPT. DT40 Tdp1-/- hTDP1 cells, no CPT, ATP luminescence, 48 h. Potency, µM (series often up to 46.2 µM), for inactives: at the top dose activity change, negative = growth inhibition, actives largely listed as inhibitors. 420,000 tested, 15% active. AID 686978, 2013; note: potency is the fitted concentration of half-maximal effect; nearly all actives have a fitted effect of over 55% in size
#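 Growth kinetics read by CellTiter-Glo luminescence after ≥48 hr at 37 °C. Cells: DT40 Tdp1-/- stably carrying human TDP1, 400 per well, compound exposure in the absence of CPT (DMSO vehicle).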
# CtBP-E1A inh – CtBP/E1A binding inhibition; AlphaScreen GST-E1A/His-CtBP binding, 1536-well; active compounds read low; activity change, % (test concentration not listed); 340,000 tested, 0.49% active; AID 651724; in the data active = activity change below about -65%; inconclusive = mostly about -30% to -63%
#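 GST-E1A and His-tagged CtBP (125 nM each as 5X stock) were preincubated with pin-transferred compound for 2 h at 37 °C in the dark, then glutathione donor and nickel acceptor beads were added for 1 h before AlphaScreen reading.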
# * = called active by the depositor; ? = inconclusive; nt = no result given; ! = not active in a repeat; [ ] = dose if it differs, or a comment. Unless noted, calls come from the whole dose curve; as a rule, active = well fitted curve in the direction sought with a large enough effect; inconclusive = small, poorly fitted or top-dose-only effect, or another doubt; inactive = no such curve, though single readings can be large; an effect the other way counts as inactive or inconclusive. % is set by controls: 0 for no effect and ±100 for the full control effect.
SMILES,Six1-Eya2 blk,DT40 TDP1 CPT,IL-1B inflam inh,TDP1 inh,TDP1 cell noCPT,CtBP-E1A inh
Cc1ccc(C)c(NC(=O)CN(Cc2ccccc2)S(=O)(=O)c2ccc3nc(C)sc3c2)c1,nt,?,nt,5%,?,nt
Cc1c(C)c2c(OCC(=O)NCc3ccccn3)cc3c(c2oc1=O)CCC(C)(C)O3,-9,15µM*,?,nt,16µM*,-16
Cn1cc(C(=O)c2ccc(Cl)cc2Cl)cc1C(=O)N/N=C(\N)COc1ccc(Cl)cc1,-4,?,1,8%,?,-11
COCCn1c(=O)c(-c2cccc(Cl)c2)nc2cncnc21,nt,-7%,nt,nt,-5%,nt
Cc1ccc(C2CC(c3cccs3)n3nc(N)nc3N2)cc1 (stereo not drawn),1,-21%,?,3%,-5%,-10
O=[N+]([O-])c1ccc(Cl)c(S(=O)(=O)/N=C(/Sc2ccc(Br)cc2)c2ccccc2)c1,nt,6.3µM*,nt,-19%,2.8µM*,nt
O=S(=O)(c1ccc(Cl)cc1)c1nc(-c2cccs2)oc1SCc1ccccc1F,nt,16µM*,nt,3%,23µM*,nt
CCN(CC)CCNC(=O)Nc1ccc2c(c1)N(Cc1ccccc1)C(=O)c1ccccc1S2,nt,?,nt,8%,?,nt
Cc1ccc(C2C3=C(CCCC3=O)N=C3c4ccccc4C(=O)C32)cc1 (stereo not drawn),?,-1%,-68*,8%,?,?
S=C1SCN(Cc2ccccn2)CN1Cc1ccco1,-80*,6.5µM*,0,-2%,5.8µM*,?
COc1ccc(CNc2nc3ccccc3n2CCN2CCCCC2)c(OC)c1,-11,18µM*,-100*,6%,23µM*,-13
CC(C)(C)OC(=O)N(Cc1ccccc1)Cc1ccc(OCc2cccc(NC(=O)C3CC3)c2)cc1,8,?,-14,nt,?,-4
CCC(=O)N1CCN(c2ccc(NC(=O)c3ccc4c(c3)OCCO4)cc2)CC1,6,-16%,19,1%,10%,-4
O=C(O)c1ccc(Cl)c(S(=O)(=O)N(Cc2ccccc2)c2ccc(Cl)cc2)c1,-5,-13%,-6,nt,-6%,-18
O=C(CNC(=O)c1ccc(S(=O)(=O)N2CCCC2)cc1)N/N=C/c1c(Cl)cccc1Cl,-1,?,-58*,5%,?,-1
CC(=O)N1c2c(cc(Br)cc2S(=O)(=O)Nc2ccc(OC(F)(F)F)cc2)CC1C (stereo not drawn),nt,18µM*,nt,3%,15µM*,nt
CCOC(=O)N=Nc1c(O)n(Cc2ccccc2)c2ccccc12,0,?,-2,5%,?,nt
COC1C(CO)OC(n2c3c(Cl)cccc3c3c4c(c5c6cccc(Cl)c6[nH]c5c32)C(=O)NC4=O)C(O)C1O (stereo not drawn),-2,0.52µM*,-63*,nt,2.6µM*,2
CN(C)S(=O)(=O)c1cccc(NC(=O)c2ccc(S(=O)(=O)N3CCCC3)cc2)c1,5,?,-13,1%,?,-11
COc1cccc(C(C(=O)NCc2ccccc2)N2CCN(c3ccccc3F)CC2)c1OC (stereo not drawn),-6,21µM*,-26,nt,16µM*,3
CC(=O)Nc1ccc2nc(SCC(=O)N3CCOCC3)sc2c1,12,6%,11,-3%,-1%,2
O=C(COc1ncnc2ccc(Br)cc12)Nc1ccc(N2CCOCC2)cc1,-3,-12%,29,8%,0%,7
COc1ccc(CCNC(=O)C2CC3Cn4c(nc5ccccc54)C3N2C)cc1 (stereo not drawn),1,-20%,14,4%,0%,-1
OCCN(CCO)c1nc(N2CCCCC2)c2nc(N(CCO)CCO)nc(N3CCCCC3)c2n1,-2,4.6µM*,-18,5%,15µM*!,-19
COc1ccc2c(c1)CCc1cnc(-n3ncc(C(=O)NCCCc4ccncc4)c3C)nc1-2,nt,-2%[9.04 µM],nt,nt,18µM*,nt
SMILES,Six1-Eya2 blk,DT40 TDP1 CPT,IL-1B inflam inh,TDP1 inh,TDP1 cell noCPT,CtBP-E1A inh
Cc1ccc(C(=O)CCC(=O)NCc2ccc(Cl)cc2)cc1,4,-10%,5,1%,-6%,2
COc1ccc(S(=O)(=O)N(C)C)cc1NCC(=O)Nc1cccc2ccccc12,4,-20%,-2,nt,-21%,5
C[C@@H]1CC2C3CCC4=CC(=O)C=CC4(C)[C@@]3(F)[C@@H](O)CC2(C)[C@@]1(O)C(=O)CO (stereo partly drawn),nt,nt,nt,7%,nt,nt
Cc1cc(C(F)(F)F)n2[nH]c(=O)c(N=Nc3ccccc3)c2n1,-4,1%,11,10%,-4%,0
O=C(CCCN1C(=O)/C(=C/c2ccccc2Cl)SC1=S)NCCCN1CCOCC1,-12,21µM*,-104*,10%,?,-3
CSC1=N/C(=C\c2ccc(F)cc2)C(=O)S1,18,1%,17,1%,-22%,0
CN(C)C(=O)CN1CCN(C(=O)CCl)CC1,9,?,-4,5%,16µM*,12
C=CC[C@@H](Cc1ccc(F)cc1)C(=O)OC[C@H]1CCCN1C(=O)[C@@H](CC=C)CC(=O)N[C@H](CO)Cc1ccccc1,-9,?,-16,2%,?,-23
CN(Cc1ccccn1)Cc1cn(Cc2ccccc2)nc1-c1ccc2c(c1)OCO2,-2,-27%,?,5%,23µM*,-15
OC[C@@H]1CN(Cc2ccccc2)C[C@H](n2cnc3c(NCc4ccc(F)cc4)ncnc32)O1,-1,?,21,nt,?,-1
COc1ccc(C(CNC(=O)c2oc3ccccc3c2C)N2CCCC2)cc1 (stereo not drawn),-4,21µM*,-13,1%,?,-10
Cc1c(OCC(=O)C(C)(C)C)ccc2c3c(c(=O)oc12)CCCC3,-8,?,-2,nt,16µM*,6
Cn1cc(CN2CCC(O)CC2)c(-c2ccc(Oc3ccccc3)cc2)n1,0,-11%,-12,nt,-19%,nt
O=C1C(=Cc2cccc(Cl)c2)CCc2ccccc21,2,?,-21,nt,21µM*,6
COc1ccc(C(C)(NC(C)=O)c2nc(-c3ccc(F)cc3OC)cs2)cc1 (stereo not drawn),0,15µM*,11,nt,13µM*,-3
O=C(Nc1c2c(nn1-c1ccc(Cl)cc1)CS(=O)(=O)C2)c1ccc(Br)cc1,nt,23µM*,nt,8%,16µM*,nt
Cc1ccc(S(=O)(=O)Nc2cc3c4c(c2)CCC(=O)N4CCC3)cc1,4,?,60,nt,21µM*,-7
CCOc1cc(/C=N\NC(=O)c2ccc(NC(=O)C(C)(C)C)cc2)ccc1OC(=O)c1ccc(C)cc1,4,?,-5,3%,29µM*,15
O=C1CCCN1C1CCN(Cc2ccccc2)S(=O)(=O)N1 (stereo not drawn),17,-9%,1,nt,-16%,-22
Cc1nnc(SCC(=O)N2c3ccccc3Sc3ccccc32)n1N,-3,-2%,4,2%,1%,9
